# Compound activity (PubChem)
# TDP1 cell noCPT: qHTS for Inhibitors of human tyrosyl-DNA phosphodiesterase 1 (TDP1): qHTS in cells in absence of CPT | DT40 Tdp1-/- hTDP1 cells, no CPT, ATP luminescence, 48 h | AID 686978, 2013 | Potency, µM (highest dose often 46.2 µM), for the others: at the top dose activity change, negative = growth inhibition, actives largely listed as inhibitors | actives 15% (n = 420,000); also: nearly all actives have a fitted effect of over 55% in size
#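 Luminescent ATP content (CellTiter-Glo) served as the growth readout. Knockout chicken DT40 cells expressing human TDP1 were exposed to compounds without camptothecin for a minimum 48 hr at 37 °C.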
# HT1080-NT tox: qHTS for induction of synthetic lethality in tumor cells producing 2HG: qHTS for the HT-1080-NT fibrosarcoma cell line; actives 1.6% (n = 360,000); HT-1080-NT fibrosarcoma viability, CellTiter-Glo ATP luminescence, 48 h; Potency, µM (titrated, usually from 46.1 µM), without a hit: top-dose activity, negative = less viability, hits mostly cytotoxic;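 also: NT is the 2HG producing partner of a matched IDH1 knockdown line; 0% = DMSO-treated cells and -100% = media-only wells without cells; nearly all actives have a fitted effect of over 55% in size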
#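 Viability by CellTiter-Glo luminescence after 48 h compound exposure at 37C of HT-1080-NT cells (750/well, RPMI, 5% FBS). % activity scaled between DMSO wells and medium-only wells, then curve-fitted and categorized by curve class.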
# KB-3-1 tox: qHTS assay for MDR1-selective chemotherapeutics: Primary screen using the parental adenocarcinoma cell KB-3-1; KB-3-1 viability, CellTiter-Glo ATP luminescence, 72 h; AID 1347075, 2019; actives 1.4% (n = 400,000); Potency, µM (doses to about 46.1 µM), usual class: cytotoxic; also: nearly all actives have a fitted effect of over 60% in size
#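 KB-3-1 parental drug-naive adenocarcinoma cells in DMEM/10% FBS, incubated 72 h at 37 C with pin-transferred compounds across a concentration series. Viability by CellTiter-Glo luminescence; concentration-response curves fitted after normalization.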
# DT40 TDP1 CPT: qHTS for Inhibitors of human tyrosyl-DNA phosphodiesterase 1 (TDP1): qHTS in cells in presence of CPT; actives 12% (n = 420,000); chicken DT40 Tdp1-/-;hTDP1 cells + 20 nM CPT, ATP luminescence, 48 h; Potency, µM (top dose mostly 46.2 µM), inactives show top-dose activity change, negative = growth inhibition, hits mostly inhibitors; also: nearly all actives have a fitted effect of over 55% in size
#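 Chicken DT40 Tdp1-/- cells complemented with human TDP1, 400 cells/well, exposed to compounds plus 20 nM camptothecin for at least 48 h at 37 C; viability read as ATP content by CellTiter-Glo luminescence.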
# HT1080 IDH1KD tx: qHTS for induction of synthetic lethality in tumor cells producing 2HG: qHTS for the HT-1080-IDH1KD cell line; HT-1080 IDH1 knockdown viability, ATP luminescence, 48 h; Potency, µM (doses to about 46.1 µM), without a hit: at the highest dose activity, negative = toxicity, hits mostly cytotoxic; actives 2% (n = 360,000); AID 686971, 2013;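 also: 0% = DMSO wells and -100% = cell-free medium wells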
#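 CellTiter-Glo luminescence after 48 h compound exposure at 37 degrees C of IDH1-knockdown HT-1080 cells in 5% FBS RPMI. %Activity scaled between DMSO wells and cell-free media wells, with curves fitted and assigned curve classes.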
# KB-V1 MDR tox: qHTS assay for MDR1-selective chemotherapeutics: Primary screen using the drug-selected MDR subline cells KB-V1 | KB-V1 MDR cells viability, CellTiter-Glo, 72 h | Potency, µM (series often up to 46.1 µM), most hits filed as cytotoxic | actives 3.4% (n = 400,000); also: nearly all actives have a fitted effect of over 60% in size
#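 Luminescent ATP read-out (CellTiter-Glo, 10 min) measures survival of drug-selected KB-V1 MDR cells after 72 h, 37 degrees C compound exposure. Medium: phenol-red-free DMEM, 10% FBS. Values from fitted concentration-response curves.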
# * = called active by the depositor; i = inactive; ? = inconclusive; nt = no result shown. Rows were chosen to be rich in hits. Some 19% of all compounds tested hit in one or more screens of this group. Calls follow the shape of the dose curve; as a rule, active = well fitted curve in the direction sought with a large enough effect; inconclusive = small, poorly fitted or top-dose-only effect, or another doubt; inactive = no such curve, though single readings can be large; an effect the other way counts as inactive or inconclusive. Unless noted, % is scaled to controls: 0 for no effect and ±100 for the full control effect; potency is read from the fitted curve at half-maximal effect.
SMILES,TDP1 cell noCPT,HT1080-NT tox,KB-3-1 tox,DT40 TDP1 CPT,HT1080 IDH1KD tx,KB-V1 MDR tox
CC(=O)Nc1ccc(C(=O)OCc2ccc(Br)cc2)cc1,-25%,-6%,i,5%,0%,18µM*
CCc1ccc(-c2nc(SCC(=O)NCC3CCCO3)c(-c3ccc(F)cc3)[nH]2)cc1 (stereo unspecified),18µM*,nt,i,?,nt,i
COc1ccc(-n2ncc(Cl)c(Cl)c2=O)cc1,2.9µM*,4.6µM*,5.2µM*,4.1µM*,8.2µM*,?
COc1ccc(OCC(=O)Nc2ccc(C(=O)OCc3cc(=O)n4nc(C)sc4n3)cc2)cc1,21µM*,nt,nt,13µM*,nt,nt
Fc1ccc(-c2nnc(-n3nnc4ccccc43)c3ccccc23)cc1,12µM*,9%,i,?,22%,i
C/C(=N\NC(N)=O)c1ccccc1Cl,-16%,9%,i,9%,13%,?
COC(=O)C1N[C@@H]([C@@H](NC(=O)COc2ccccc2)C(=O)NCc2ccsc2)SC1(C)C (stereo partly specified),?,-3%,i,0%,0%,?
COc1cc(/C=C/C(=O)OCC(=O)NCc2ccc(F)cc2)ccc1O,2.3µM*,?,?,2.6µM*,?,16µM*
CCN(CC)S(=O)(=O)c1ccc2c(c1)nc(SCC(=O)N1CCOCC1)n2-c1ccccc1OC,-27%,8%,i,-2%,15%,i
CC1CCN(C(=O)c2ccc3c(c2NCCO)C(=O)c2ccccc2C3=O)CC1,18µM*,?,i,23µM*,?,?
CCCC1=[N+](CC(=O)c2ccc(Br)cc2)CCn2cccc21,?,-12%,i,0%,-8%,?
O=C(Cc1ccccc1)NCC(=O)N/N=C/c1ccc([N+](=O)[O-])s1,15µM*,-25%,?,23µM*,?,?
COc1ccccc1C1CCN(Cc2ccc(Cl)c(Cl)c2)CC1,?,-24%,i,?,?,i
Cc1c(Cl)c([N+](=O)[O-])nn1CC(=O)NC1CCCCC1,-5%,-2%,i,-3%,-2%,i
COc1ccc(Oc2ncc3nc(-c4ccccc4)c(=O)n(C4CC4)c3n2)cc1,?,nt,nt,-1%,nt,nt
COc1cc(C23CCCN(CCC(C(C)(C)C)C2)C32OCCO2)cc(OC)c1OC (stereo unspecified),23µM*,-27%,i,?,-15%,i
CC(C)(C)c1ccc(NC(=O)Nc2ccc(F)cc2)cc1,6.5µM*,-12%,?,5.2µM*,-20%,i
CC(C)CC1OC(C)Cc2[nH][nH]c(=O)c21 (stereo unspecified),2%,25%,i,-19%,12%,i
Cc1ccccc1OCc1nnc(SCC(=O)Nc2ccc3nc(SCC(=O)NC(C)(C)C)sc3c2)n1C,?,-6%,i,18µM*,-16%,i
O=C(/C=C/c1ccccc1Cl)NCc1ccccc1,-5%,-11%,i,?,-23%,i
COc1ccc(-c2cc(=O)oc3cc(OC(=O)C4CCCCC4)ccc23)cc1,18µM*,-19%,i,?,-1%,?
COc1cc(/C=N/NC(=O)c2cccc([N+](=O)[O-])c2)ccc1OCc1ccccc1,?,14%,i,?,4%,?
COc1ccc2c(c1)C(=O)O[C@@H](c1ccccc1)C[C@@H](O)C(=O)CC2,?,1%,i,-17%,0%,i
O=C(Nc1cc(C(F)(F)F)ccc1N1CCCC1)c1ccc2c(c1)OCO2,?,-19%,i,-19%,-11%,i
CCn1cc(CN2CCc3c([nH]c4ccccc34)C2c2ccc(F)c(OC)c2)c(C)n1 (stereo unspecified),-24%,?,?,?,?,?
SMILES,TDP1 cell noCPT,HT1080-NT tox,KB-3-1 tox,DT40 TDP1 CPT,HT1080 IDH1KD tx,KB-V1 MDR tox
COc1ccc(CCNc2nc3c(c(=O)n(C)c(=O)n3C)n2Cc2ccccc2Cl)cc1OC,7.3µM*,nt,i,13µM*,nt,?
Cc1nn(-c2nc(-c3ccc(F)cc3)cc(C(F)(F)F)n2)c(C)c1Cl,18µM*,nt,i,18µM*,nt,?
N[C@H](C(=O)O)[C@H]1C[C@H]1C(=O)O,-26%,nt,nt,-26%,nt,nt
c1ccc(N2[C@@H]3c4ccccc4C[C@H]2c2ccccc23)cc1,-21%,-22%,?,20%,0%,i
Cc1nc(-c2ccc(S(=O)(=O)N3CCN(c4cccc(Cl)c4)CC3)cc2)co1,?,nt,i,?,nt,i
CC(C)=CCSc1nnc(CCNC(=O)OC(C)(C)C)o1,-21%,-4%,i,-3%,0%,21µM*
c1ccc(CNc2c3ccccc3nc3ccccc23)cc1,18µM*,?,i,13µM*,?,?
Cc1ccccc1C(=O)NCCc1nnc(SCC(=O)Nc2nc(-c3ccccc3)cs2)n1C,?,-10%,i,-25%,-15%,i
COC(=O)C(CCSC)NC(=O)c1cc2c(n(-c3ccc(Cl)cc3)c1=O)CCCC2=O (stereo unspecified),-14%,nt,i,-17%,nt,i
CCc1nnc(NC(=O)C2=CCN(S(=O)(=O)c3ccc(F)cc3)CC2)s1,2%,9%,i,7%,4%,i
CC1c2ccccc2-c2ccccc2N1C (stereo unspecified),?,11%,i,-23%,12%,i
COc1ccc(N(CC(=O)NCc2ccco2)C(=O)CNS(=O)(=O)c2ccc(Cl)cc2)cc1,-15%,-21%,i,-18%,-1%,i
COc1ccc(-c2onc(C)c2C)cc1S(=O)(=O)NCC1CCN(Cc2cc(C)ccc2C)CC1,16µM*,nt,i,?,nt,i
